Assay results reported in PubChem BioAssay AID488930 (Broad Institute, 2010).
Results with a measured potency or affinity are listed apart. Inconclusive results are not listed. The source made the active and inactive calls.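 Rule for the calls: active = compounds whose fitted half-maximal concentration is at most ten times their top tested dose; inconclusive = flat curve with 30 to 70% inhibition, or poor fit; inactive = the rest.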

Assay: C. albicans growth inhibition with fluconazole, dose response, antifungal resistance reversal project, CaCi-2 strain, Alamar Blue, dry powder, set 2 (AID 488930)
Details: C. albicans CaCi-2 (fluconazole-resistant clinical isolate) + fluconazole, 48 h; series mostly up to 6 µM

Row | Compound | outcome
1 | O=C(O)Cn1nc(-c2ccccc2)c2ccccc21 | inactive
2 | Cc1cc(N2CCN(C(=O)c3ccc(Cl)cc3)CC2)c2ccc(F)cc2n1 | inactive
3 | O=C(c1ccc(Cl)cc1)N1CCCN(c2ccnc3cc(Cl)ccc23)CC1 | inactive
4 | O=C(c1ccc(Cl)cc1)N1CCN(c2ncnc3ccccc23)CC1 | inactive
5 | COCCC(=O)N1CCN(c2ccnc3cc(Cl)ccc23)CC1 | inactive
6 | Cc1cc(N2CCN(C(=O)c3ccc(Cl)cc3)CC2)c2ccccc2n1 | inactive
7 | O=C(c1ccc(Cl)cc1)N1CCN(c2ccnc3ccccc23)CC1 | inactive
8 | O=C(c1ccc(Cl)cc1)N1CCN(c2ncnc3nc[nH]c23)CC1 | inactive
9 | COc1ccnc(N2CCN(C(=O)c3ccc(Cl)cc3)CC2)c1 | inactive
10 | O=C(Nc1ccc(Cl)cc1)N1CCN(c2ccnc3cc(Cl)ccc23)CC1 | inactive
11 | O=C(c1ccc(Cl)cc1)N1CCNCC1 | inactive
12 | N#Cc1ccc(N2CCN(C(=O)c3ccc(Cl)cc3)CC2)nc1 | inactive
13 | CCCC(=O)N1CCN(c2ccnc3cc(Cl)ccc23)CC1 | inactive
14 | O=C(c1ccc(Cl)cc1)N1CCN(c2ccncc2)CC1 | inactive
15 | O=C(c1ccc(Cl)cc1)N1CCN(c2cccnc2)CC1 | inactive
16 | COc1ccc2c(N3CCN(C(=O)c4ccc(Cl)cc4)CC3)ccnc2c1 | inactive
17 | O=C(c1ccccc1Cl)N1CCN(c2ccnc3cc(Cl)ccc23)CC1 | inactive
18 | Clc1ccc2c(N3CCNCC3)ccnc2c1 | inactive
19 | COc1cccc2c(N3CCN(C(=O)c4ccc(Cl)cc4)CC3)cc(C)nc12 | inactive
